The source of these data is PubChem BioAssay AID1259418 (Broad Institute, 2018).

The whole screen tested about 3,400 compounds, of which about 840 (25%) were called active. Another 11% or so got no clear call; they are omitted. Not all results are given here. Results with a measured potency or affinity are listed apart. Unmarked numbers belong to inactive results.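 Rule for the calls: active = fitted half-maximal concentration of signal decrease at or below twice the sample's top tested concentration; inconclusive = flat curve between -70 and -30 percent, or poor fit; inactive = flat within 30 percent, signal rise, or potency above limit.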

The test can be described thus: T. gondii growth inhibition with IFN-gamma, dose response, cell-based, ME49Luc, HeLa, luciferase, 72 h (AID 1259418). The settings on record: T. gondii ME49Luc in IFN-y HeLa, hits give low values, -100% = high-dose IFN-γ control wells; at 19.5 µM unless noted.
Regarding `O=C(CC1N=C2c3ccccc3N=C(SCc3cccc(F)c3)N2C1=O)NCc1ccc2c(c1)OCO2` (stereo not drawn), the max activity was 67.4%.
With `Cc1cccc(CN2CCC3(CC2)N=C(c2cccc(F)c2)C(=O)N3)c1` the figure was -7.22%; with `Cc1cccc(-c2noc(-c3nnn(Cc4nc(-c5cccc(Cl)c5)oc4C)c3C)n2)c1`, 60.4%.
The same measure for `CCN1CC(C(=O)O)CN2CCN(C(=O)c3ccncc3F)CC2C1` (stereo not drawn): 5.55%.
Consider `COc1ccc(-c2nc(Nc3ccc(C(C)C)cc3)c3ccccc3n2)cc1`, for which the max activity is 12% [at 5 µM].
With `O=C(NCCc1csc(-c2ccccc2)n1)[C@H]1CSCN1C(=O)c1cccc(F)c1`, the max activity is -24.5%.
With `O=C(NCCc1csc(-c2ccccc2)n1)[C@H]1CCCN1C(=O)c1ccco1` the figure was -10.6% [at 0.16 µM]; with `CN(C)C(=O)c1cccc(-c2ccc3c(c2)[C@H]2[C@H](CCN2C(=O)Cc2ccccc2)[C@@H](CO)N3)c1`, 24.7% [at 5 µM]; with `COc1ccccc1-c1ccc2c(c1)[C@H]1[C@H](CCN1Cc1ccccc1F)[C@@H](CO)N2`, 11.2% [at 1.2 µM].
With `Cc1ccc(S(=O)(=O)N2CC[C@@H]3[C@H]2c2cc(-c4cccc(C(=O)N(C)C)c4)ccc2N[C@@H]3CO)cc1`, the max activity is 21.6% [at 10 µM].
With `O=C(Cc1ccccc1)N1CC[C@H]2[C@H](CO)Nc3ccc(C4=CCCCC4)cc3[C@H]21`, the max activity was 30.4% [at 10 µM].
Take `CCOc1ccc(C(=O)N2CCC3(CC2)Nc2cc(F)ccc2-n2cccc23)cc1`: the max activity was -6.53% [at 5 µM].
Take `O=C(COc1ccccc1)N1CCC2(CC1)Nc1ccc(Cl)cc1-n1cccc12`: the max activity is 8.01% [at 0.35 µM].
Consider `Cc1cccc(OCC(=O)N2CCC3(CC2)Nc2ccc(C)c(C)c2-n2cccc23)c1`, for which the max activity was 8.26% [at 0.16 µM].
With `O=C(COc1ccc(Cl)cc1)N1CCC2(CC1)Nc1ccc(Cl)cc1-n1cccc12` the figure was 3.74% [at 0.68 µM].
With `O=C(COc1ccc(Cl)cc1)N1CCC2(CC1)Nc1cc(F)ccc1-n1cccc12`, the max activity is 9.43% [at 0.16 µM].
Consider `Cc1nc2ccccc2n1CC(O)Cn1c2ccccc2c2ccccc21` (stereo not drawn), for which the max activity was 28.9%.
With `CCOc1ccc(NC(=O)Nc2ccc(-c3nc(-c4ccc(C)cc4C)co3)cc2)cc1` the figure was 21.2% [at 0.16 µM].
`CCc1ccc2c(c1)cc(S(=O)(=O)c1ccccc1)c(=O)n2CC(=O)NC1CCCCC1`: the max activity was -12.7% [at 1.35 µM].
For the compound `COc1ccccc1NC(=O)N1CCCCN2[C@H](CO)[C@@H](c3ccc(-c4cccc(C#N)c4)cc3)[C@H]2C1`, the max activity is 24.8% [at 10 µM].
As to `N#Cc1cccc(-c2ccc([C@H]3[C@H]4CN(Cc5ccccc5F)CCCCN4[C@H]3CO)cc2)c1`, the max activity is 26.6% [at 10 µM].
With `Cc1cccc(Cn2c(CN3CCC(C(=O)N4CCCC4)CC3)cc3ccccc32)c1` the figure was -9.03% [at 0.35 µM]; with `Cc1ccc(C2=NC3(CCN(CC(=O)Nc4ccccc4C(F)(F)F)CC3)NC2=O)cc1`, -14.3% [at 0.35 µM]; with `CN(C)c1ccc(-c2nc3c([nH]2)c(=O)n(C)c(=O)n3C)cc1`, 17.3% [at 10 µM].
The same measure for `Cc1ccc(-c2coc(-c3ccc(NC(=O)Nc4cc(F)ccc4F)cc3)n2)c(C)c1`: -9.54% [at 5 µM].
Consider `COc1ccc(CN2CCC3(CC(n4cnnc4)CO3)C2)cc1` (stereo not drawn), for which the max activity was 33.5%.
With `COCCCN1CCc2nc(SCc3nc(-c4ccccc4)oc3C)[nH]c(=O)c2C1`, the max activity is 21% [at 2.6 µM].
The same measure for `COc1ccc(CN2CCc3nc(SCc4nc(-c5ccccc5)oc4C)[nH]c(=O)c3C2)cc1`: -18.7% [at 2.6 µM].
The same measure for `COc1ccccc1CN1CCc2nc(SCc3nc(-c4cccc(C)c4)oc3C)[nH]c(=O)c2C1`: 14.5% [at 0.35 µM]; for `COc1ccc(NC(=O)CN2CCC3(CC2)N=C(c2cccc(F)c2)C(=O)N3)cc1OC`: 28.6% [at 10 µM].
For the compound `COc1ccc(-c2nc(N(CCN(C)C)Cc3ccccc3)c3ccccc3n2)cc1`, the max activity was -20.1% [at 5 µM].
With `CCCCN(Cc1ccco1)c1nc(-c2ccc(OC)cc2)nc2ccccc12`, the max activity was 14.7% [at 0.35 µM].
As for `CN(c1nc(-c2ccc(Cl)cc2)nc2ccccc12)C1CCCCC1`, the max activity is 11.9% [at 0.68 µM].
`CCCN(CCC)c1nc(-c2ccc(OC)cc2)nc2ccccc12`: the max activity is -8.92% [at 0.35 µM].
As to `COc1ccc(-c2nc(NCCCN(Cc3ccco3)C3CCCC3)c3ccccc3n2)cc1`, the max activity was -19.2% [at 5 µM].
Regarding `CCN(CCN(C)C)c1nc(-c2ccc(OC)cc2)nc2ccccc12`, the max activity was -29.5%.
Regarding `COc1ccc(-c2nc(N(Cc3ccco3)C3CCCCC3)c3ccccc3n2)cc1`, the max activity is -11.5% [at 2.6 µM].
On to `COc1ccc(-c2nc(N(C)c3ccc(F)cc3)c3ccccc3n2)cc1`, for which the max activity was 36%.
With `NC(=O)C1(N2CCCCC2)CCN(c2ccc(NC(=O)c3cccc(Cl)c3)cc2C(=O)O)CC1` the figure was 1%; with `Cc1ccc(-c2coc(-c3ccc(NC(=O)Nc4ccc(C)c(F)c4)cc3)n2)cc1`, 19.5% [at 10 µM].
The same measure for `Cc1cc(C(F)(F)F)nn1CC(=O)N1CCCC1c1cc(C(C)C)no1` (stereo not drawn): 16% [at 2.6 µM]; for `COc1cccc(CC(=O)N2CCC[C@@H]2C(=O)NCCc2csc(-c3ccccc3)n2)c1`: 18.6% [at 0.16 µM]; for `Cc1ccc2c(c1C)-n1cccc1C1(CCN(C(=O)c3ccc(Br)o3)CC1)N2`: 9.35% [at 0.35 µM].
Turning to `COc1ccc(-c2nc(NCc3ccc(C)o3)c3ccccc3n2)cc1`, the max activity is -32.7% [at 1.35 µM].
Regarding `CN(Cc1ccco1)c1nc(-c2ccc(Cl)cc2)nc2ccccc12`, the max activity was -31.8% [at 0.16 µM].
With `CCCCN(C)c1nc(-c2ccc(OC)cc2)nc2ccccc12` the figure was 16.9% [at 0.35 µM]; with `COc1ccc(-c2nc(N(CC(C)C)CC(C)C)c3ccccc3n2)cc1`, -12.7% [at 0.35 µM]; with `COc1ccc(-c2nc(N(C)Cc3ccccc3)c3ccccc3n2)cc1`, 21.9%.
